The structures appear in SMILES notation. Results filed as inconclusive are left out. Where a call stands in place of a potency, no number is given. Active and inactive are the calls of the source. Calls follow the shape of the dose curve; as a rule, active = well fitted curve in the direction sought with a large enough effect; inconclusive = small, poorly fitted or top-dose-only effect, or another doubt; inactive = no such curve, though single readings can be large; an effect the other way counts as inactive or inconclusive.
Potency is read from the fitted curve at half-maximal effect.

One assay in a line: qHTS of pediatric cancer cell lines to identify multiple opportunities for drug repurposing: Confirmatory screen for DAOY cells (AID 1347114). Also: nearly all actives have a fitted effect of over 65% in size. Particulars: DAOY medulloblastoma cells viability, cytotoxicity qHTS; series mostly up to 45.9 µM. The method, boiled down: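 Viability measured as metabolically active cells via CellTiter-Glo luminescence following 48 hours of compound exposure, 11-point dilutions in confirmatory testing. 500-1,000 cells/well plated 5 hours before dosing; controls were DMSO and 2.3 µM bortezomib.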
In general terms: Quantitative high-throughput screening tests each substance at several concentrations.
Turning to `CN1CCN(c2ncc(-c3cc(Cl)cc(Cl)c3Cl)c(N)n2)CC1`, the Potency entry was “inactive”. Same read-out and setting: the same measure for `C[C@@H]1[C@H](O)[C@@H](C)C=CC=CC=CC=CC=CC=CC=C[C@H](O[C@@H]2O[C@H](C)[C@H](O)[C@H](N)[C@@H]2O)C[C@@H]2O[C@](O)(C[C@@H](O)C[C@@H](O)[C@H](O)CC[C@@H](O)C[C@@H](O)CC(=O)O[C@H]1C)C[C@H](O)[C@@H]2C(=O)O`: “inactive”. Turning to `CCC[C@H](N[C@@H](C)C(=O)N1[C@@H]2CCCC[C@H]2C[C@H]1C(=O)O)C(=O)OCC`, the Potency entry is “inactive”. The same measure, in the same setting: the same measure for `O=c1[nH]nc(OCCCc2ccc(Cl)cc2)c(NCc2cccnc2)c1Br`: 5.22 µM (active); for `CC[C@]1(O)C[C@H]2CN(CCC3=c4ccccc4=N[C]3[C@@](C(=O)OC)(c3cc4c(cc3OC)N(C)[C@H]3[C@@](O)(C(N)=O)[C@H](O)[C@]5(CC)C=CCN6CC[C@]43[C@@H]65)C2)C1`: 0.261 µM (active).

For the molecule `COc1cc(CNC(=O)CCCCC=CC(C)C)ccc1O`, the Potency entry is “inactive”. On the same count and under the same terms, in the case of `CC(C)n1c(C=C[C@H](O)C[C@H](O)CC(=O)O)c(-c2ccc(F)cc2)c2ccccc21` it was 3.69 µM (active). The same measure, in the same setting: in the case of `CC1CNc2c(cccc2S(=O)(=O)N[C@@H](CCCN=C(N)N)C(=O)N2CC[C@@H](C)C[C@@H]2C(=O)O)C1` (some centres undefined) it was “inactive”; in that of `C[C@@]1(c2cc(-c3cncnc3)c(F)cc2F)CCSC(N)=N1`, “inactive”; in that of `CCOC(=O)[C@H](CCc1ccccc1)N[C@@H](C)C(=O)N1CCCC1C(=O)O` (some centres undefined), “inactive”.

As for `CC1=C(CC(=O)O)c2cc(F)ccc2C1=Cc1ccc(S(C)=O)cc1` (centres undefined), the Potency entry was “inactive”. For the molecule `CSc1cccc(Nc2ncc3cc(-c4c(Cl)cccc4Cl)c(=O)n(C)c3n2)c1`, the Potency is 1.17 µM (active). Regarding `CCC[C@H](Nc1nc(-c2ccc(NC(=O)NCC)c(OC)c2)ncc1C)c1cccnc1`, the Potency is 0.0827 µM (active). The same measure, in the same setting: in the case of `CCN(CCO)CCCOc1ccc2c(Nc3cc(CC(=O)Nc4cccc(F)c4)[nH]n3)ncnc2c1` it was “inactive”.

As to `CC[C@H](NC(=O)[C@H](C)NC)C(=O)N1C[C@@H](O)C[C@H]1Cc1c(-c2[nH]c3cc(F)ccc3c2C[C@H]2C[C@H](O)CN2C(=O)[C@H](CC)NC(=O)[C@H](C)NC)[nH]c2cc(F)ccc12`, the Potency is 5.22 µM (active). Same read-out and setting: in the case of `CC1(COc2ccc3c(c2)ncn3-c2ccc3cccc(N4CCC(N)CC4)c3n2)COC1` it was 20.8 µM (active); in that of `Nc1ccn([C@@H]2O[C@H](CO)[C@@H](O)[C@H]2O)c(=O)n1`, “inactive”; in that of `Cc1ccc2c(c1)C(=O)[C@]1(O)CCN(c3ccccc3)C1=N2`, “inactive”. On the same count and under the same terms, in the case of `C[C@@H]1C[C@H]2[C@@H]3CCC4=CC(=O)C=C[C@]4(C)[C@@]3(F)[C@@H](O)C[C@]2(C)[C@@]1(O)C(=O)CO` it was “inactive”; in that of `CN(C(Cc1ccc(OS(=O)(=O)c2cccc3cnccc23)cc1)C(=O)N1CCN(c2ccccc2)CC1)S(=O)(=O)c1cccc2cnccc12` (centres undefined), “inactive”.

For `Cc1ccc(C(=O)N(CCCN)[C@@H](c2nc3cc(Cl)ccc3c(=O)n2Cc2ccccc2)C(C)C)cc1`, the Potency is 0.012 µM (active).

On to `Cc1csc(-c2nnc(Nc3ccc(Oc4ncccc4-c4ccnc(N)n4)cc3)c3ccccc23)c1`, for which the Potency was 23.3 µM (active). For the molecule `Cc1ccc(C(=O)N(CCCN)[C@@H](c2oc3cc(Cl)ccc3c(=O)c2Cc2ccccc2)C(C)C)cc1`, the Potency was 0.0052 µM (active). Still for that read-out and setting: in the case of `O=C1Nc2ccc(I)cc2C1=Cc1cc(Br)c(O)c(Br)c1` it was “inactive”.

The nature of a further assay: qHTS of pediatric cancer cell lines to identify multiple opportunities for drug repurposing: Confirmatory screen for NB-EBc1 cells (AID 1347115).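 Also: cells exposed to compound for 48 h before the viability read; nearly all actives have a fitted effect of over 45% in size.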 Particulars: NB-EBc1 neuroblastoma cells, viability (cytotoxicity); series mostly up to 45.9 µM. The method, boiled down:
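Viability after 48 h compound treatment at 37C, 500-1,000 cells/well, read as ATP luminescence with CellTiter-Glo. Primary screens used 11-point (MIPE, 0.78 nM-46 µM) or 8-point (NPC, 0.59 nM-46 µM) final concentrations; follow-up screens used 11-point dilutions.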
In the case of `CN1CCN(c2ncc(-c3cc(Cl)cc(Cl)c3Cl)c(N)n2)CC1`, the Potency entry is “inactive”.

With `C[C@@H]1[C@H](O)[C@@H](C)C=CC=CC=CC=CC=CC=CC=C[C@H](O[C@@H]2O[C@H](C)[C@H](O)[C@H](N)[C@@H]2O)C[C@@H]2O[C@](O)(C[C@@H](O)C[C@@H](O)[C@H](O)CC[C@@H](O)C[C@@H](O)CC(=O)O[C@H]1C)C[C@H](O)[C@@H]2C(=O)O`, the Potency entry is “inactive”.

For the molecule `CCC[C@H](N[C@@H](C)C(=O)N1[C@@H]2CCCC[C@H]2C[C@H]1C(=O)O)C(=O)OCC`, the Potency result is “inactive”. Same read-out and setting: in the case of `O=c1[nH]nc(OCCCc2ccc(Cl)cc2)c(NCc2cccnc2)c1Br` it was 13.1 µM (active); in that of `COc1cc(CNC(=O)CCCCC=CC(C)C)ccc1O`, “inactive”; in that of `CC1CNc2c(cccc2S(=O)(=O)N[C@@H](CCCN=C(N)N)C(=O)N2CC[C@@H](C)C[C@@H]2C(=O)O)C1` (some centres undefined), “inactive”. Take `CC1=C(CC(=O)O)c2cc(F)ccc2C1=Cc1ccc(S(C)=O)cc1` (centres undefined): the Potency result is “inactive”. The same measure, in the same setting: the same measure for `CSc1cccc(Nc2ncc3cc(-c4c(Cl)cccc4Cl)c(=O)n(C)c3n2)c1`: 2.08 µM (active). On the same count and under the same terms, the same measure for `CCC[C@H](Nc1nc(-c2ccc(NC(=O)NCC)c(OC)c2)ncc1C)c1cccnc1`: 0.329 µM (active). `CCN(CCO)CCCOc1ccc2c(Nc3cc(CC(=O)Nc4cccc(F)c4)[nH]n3)ncnc2c1`: the Potency entry is “inactive”. On the same count and under the same terms, in the case of `CC[C@H](NC(=O)[C@H](C)NC)C(=O)N1C[C@@H](O)C[C@H]1Cc1c(-c2[nH]c3cc(F)ccc3c2C[C@H]2C[C@H](O)CN2C(=O)[C@H](CC)NC(=O)[C@H](C)NC)[nH]c2cc(F)ccc12` it was “inactive”; in that of `CC1(COc2ccc3c(c2)ncn3-c2ccc3cccc(N4CCC(N)CC4)c3n2)COC1`, “inactive”. Consider `Nc1ccn([C@@H]2O[C@H](CO)[C@@H](O)[C@H]2O)c(=O)n1`, for which the Potency was 3.29 µM (active). Still for that read-out and setting: the same measure for `Cc1ccc2c(c1)C(=O)[C@]1(O)CCN(c3ccccc3)C1=N2`: “inactive”; for `COc1cc([C@@H]2c3cc4c(cc3[C@@H](O[C@@H]3O[C@@H]5CO[C@@H](C)O[C@@H]5[C@H](O)[C@@H]3O)[C@H]3COC(=O)[C@H]23)OCO4)cc(OC)c1O`: 1.47 µM (active). The same measure, in the same setting: in the case of `COc1cc2ncnc(Nc3cc(Br)c(O)c(Br)c3)c2cc1OC` it was “inactive”. For `C[C@@H]1C[C@H]2[C@@H]3CCC4=CC(=O)C=C[C@]4(C)[C@@]3(F)[C@@H](O)C[C@]2(C)[C@@]1(O)C(=O)CO`, the Potency entry was “inactive”.

For `C[C@H](c1ccc(F)cc1CCCC(=O)O)N(c1cc(F)ccc1F)S(=O)(=O)c1ccc(Cl)cc1`, the Potency result is “inactive”.

In the case of `Cc1ccc(C(=O)N(CCCN)[C@@H](c2oc3cc(Cl)ccc3c(=O)c2Cc2ccccc2)C(C)C)cc1`, the Potency is 8.27 µM (active). Same read-out and setting: in the case of `O=C1Nc2ccc(I)cc2C1=Cc1cc(Br)c(O)c(Br)c1` it was “inactive”.

For the origin of these results see PubChem BioAssay (NCATS).
